Hits are enriched below; roughly 0.51% of the tested compounds scored in any of these assays.
phage Ecoli inh – growth loss of phage-infected E. coli, primary screen, RecBCD inhibitor project, absorbance, with phage, HTS; inhibition, % at 11.9 µM; actives 0.26% (n = 360,000); in the data active = inhibition above about 11%
E coli growth-1 – E. coli V3065 growth inhibition, primary screen, counter-screen for AddAB inhibitor project, absorbance, OD600; inhibition, % at 11.9 µM; 18 h; AID 449728, 2010; actives 0.27% (n = 330,000);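 active = inhibition above the campaign's mean inhibition across all tested compounds plus 3 SD, cut at about 9.9% in these data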;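 also: uninfected addAB+ strain grown without phage in ampicillin broth; 0% = DMSO wells and 100% = ciprofloxacin 0.95 µg/ml wells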
Tat transport – E. coli Tat export inhibitors, primary screen, MC4100, TorA-mCherry reporter, fluorescence, single point; inhibition, % at 10 µM; actives 0.036% (n = 340,000);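 active = mean replicate inhibition at least 50% and at least half of replicates individually reaching 50%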;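 also: exported cargo escapes ClpAP degradation while cytoplasmic cargo is degraded and loses fluorescence; 0% = median of neutral control wells and 100% = median of NaSCN control wells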
AddAB inh – growth inhibition of E. coli expressing H. pylori AddAB, primary screen, AddAB inhibitor project, absorbance; inhibition, % at 11.9 µM; actives 0.29% (n = 330,000); in the data active = inhibition above about 12%;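 also: 0% = vehicle wells of infected cells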
E coli growth-2 – E. coli growth inhibition, primary screen, OD600 | Escherichia coli growth, 23 h; hits give low values | OD600 absorbance (concentration not given with the values) | actives 0.21% (n = 330,000);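 active = OD600 absorbance below the run mean of sample wells minus 3.6 SD, in any replicate, cut at about 0.56 in these data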
RecBCD conf – growth loss of phage-infected RecBCD+ E. coli, confirmation, RecBCD inhibitor project, absorbance, E. coli V66, T4 gene 2 phage; shares compounds with phage Ecoli inh; E. coli V66 + T4 2- phage, growth OD; inhibition, % at 11.9 µM; actives 45% (n = 890); AID 651982, 2013;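 active = mean inhibition over triplicates exceeding the hit threshold derived in the original primary screen, cut at about 11% in these data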
Ecoli viability – E. coli viability inhibition, counter-screen for RecBCD inhibitor project, absorbance, high throughput; absorbance (OD) growth; shares compounds with phage Ecoli inh; actives 29% (n = 890); inhibition, % at 11.9 µM; in the data active = inhibition above about 20%;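 also: E. coli strain V66 grown with compound alone and no phage infection; 0% = bacteria with DMSO vehicle only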
AddAB counter – growth loss of phage-infected AddAB-carrying E. coli, confirmation, counter-screen for RecBCD inhibitor project, absorbance, E. coli V3065, T4 phage. shares compounds with phage Ecoli inh. E. coli expressing H. pylori AddAB + T4 phage, OD growth; gene 2 mutant T4, recBCD-deleted host. inhibition, % at 11.9 µM. actives 45% (n = 890). AID 651984, 2013;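 active = mean inhibition above the solvent-only control wells' mean plus 3 SD, cut at about 22% in these data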;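 also: higher means less bacterial growth from phage killing when AddAB is blocked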
An asterisk follows results filed as active; . = not tested or not shown; ! = a repeat was not active.

SMILES | phage Ecoli inh | E coli growth-1 | Tat transport | AddAB inh | E coli growth-2 | RecBCD conf | Ecoli viability | AddAB counter
C/C(CC(=O)Nc1ccccn1)=N\NC(=O)c1ccccc1O | 19.3* | 8.9 | 0.9 | 9.7 | . | 8.6 | 10.0 | 12.4
Oc1c(I)cc(Cl)c2cccnc12 | 32.4* | 43.9* | -14.4 | 31.3* | 0.123* | 43.2* | 49.1* | 39.8*
O=C(NCc1ccccc1)c1sc(=S)n2c1[nH]c(=O)c1ccccc12 | 14.6* | -2.0 | -4.2 | 3.8 | 0.72 | -1.8 | -2.3 | -10.2
Cc1cccc(/C=C/C(=O)c2cc(Br)ccc(=O)c2O)c1 | 17.0* | 5.9 | -0.8 | 7.9 | 0.669 | 5.6 | 6.6 | 5.3
CC(CC(=O)Nc1ccccn1)=NNC(=O)c1ccccc1 | . | . | . | . | 0.712 | . | . | .
NCC[C@H](O)C(=O)N[C@@H]1C[C@H](N)[C@@H](O[C@H]2O[C@H](CN)[C@@H](O)[C@H](O)[C@H]2O)[C@H](O)[C@H]1O[C@H]1O[C@H](CO)[C@@H](O)[C@H](N)[C@H]1O | 100.3* | . | 126.1* | . | . | 99.8* | 100.3* | 101.1*
O=C(N/N=C/c1sc2ccccc2c1O)c1cccc2ccccc12 | 12.9* | -1.3 | -2.6 | 5.9 | . | 5.1 | 10.7 | 7.5
O=[N+]([O-])c1cc([N+](=O)[O-])c(Oc2c(Cl)cccc2Cl)cc1NN1CCCCC1 | 13.1* | 0.1 | 1.3 | 4.1 | 0.71 | -3.2 | -3.9 | -1.3
Cc1cc(NC(=O)Cn2c(C)nc3ccccc3c2=O)ccc1Br | 13.4* | 18.7* | 4.3 | 20.0* | 0.759 | 12.1* | 16.8 | 17.4
O=c1c2ccccc2nc(/C=C/c2ccc([N+](=O)[O-])cc2)n1CCCO | 3.1 | -0.5 | 10.7 | -0.6 | 0.643 | . | . | .
Oc1ccc(C=NNC(=S)Nc2ccccc2)nc1 | 21.9* | . | . | . | . | 21.7* | 27.2* | 32.0*
CCc1ccc(S(=O)(=O)NN=Cc2ccc([N+](=O)[O-])o2)cc1 | . | . | . | . | 0.524 | . | . | .
CC(O)C1CNCCN1CC1(c2ccccc2)CC1 (centres undefined) | . | . | . | . | 0.684 | . | . | .
Cc1nn(-c2ccccc2)c(Cl)c1C=NNc1nc2ccccc2n1C | . | . | . | . | 0.664 | . | . | .
O=[N+]([O-])c1ccc(Cl)c2cccnc12 | 1.8 | 0.4 | -2.5 | 2.3 | 0.634 | . | . | .
CC(=O)NN1C(=O)c2ccccc2NC1c1cccc([N+](=O)[O-])c1 (centres undefined) | 2.5 | 0.5 | 4.2 | 0.8 | 0.655 | . | . | .
Cc1cn([C@H]2C=C[C@@H](CO)O2)c(=O)[nH]c1=O | 22.0* | 3.2 | 3.8 | 6.8 | 0.647 | 15.9* | 7.4 | 50.8*
CSC1SCC2C(=O)N(C)C(C(C)C)C(=O)OCC(NC(=O)c3cnc4ccccc4n3)C(=O)NC(C)C(=O)N(C)C1C(=O)N(C)C(C(C)C)C(=O)OCC(NC(=O)c1cnc3ccccc3n1)C(=O)NC(C)C(=O)N2C (centres undefined) | 99.1* | . | 37.4 | . | . | 88.8* | 91.8* | 80.8*
COc1ccc(-c2c(C)n([O-])c(C)c(C)[n+]2=O)cc1OC | -1.3 | 0.4 | 4.3 | 1.2 | 0.693 | . | . | .
CC(NC(=O)c1nc[nH]c1C(=O)NC1CCN(C(=O)OC(C)(C)C)CC1)C(=O)OCc1ccccc1 (centres undefined) | . | . | . | . | 0.614 | . | . | .
CC1OC2CC(=O)OC2C2=C1C(=O)c1c(O)cccc1C2=O (centres undefined) | 14.1* | . | . | . | . | 8.0 | 2.7 | 19.6
CCCCN1CCC2C=CCC(C(=O)Nc3nccs3)C2C1=O (centres undefined) | . | . | . | . | 0.71 | . | . | .
Cc1ccc(CC(NC(=O)c2ccccc2)C(=O)NC(Cc2ccccc2)C(=O)O)cc1 (centres undefined) | 1.7 | 0.4 | -9.6 | 3.1 | 0.714 | . | . | .
CC(C)c1c(C(=O)N/N=C/c2ccc3c(c2)OCO3)nnn1-c1nonc1N | -1.9 | -1.8 | 2.6 | 5.5 | . | . | . | .
Cc1nnc(NCc2cccc(Cl)c2)c2ccccc12 | 1.2 | 1.4 | 1.3 | 2.9 | 0.628 | . | . | .
SMILES | phage Ecoli inh | E coli growth-1 | Tat transport | AddAB inh | E coli growth-2 | RecBCD conf | Ecoli viability | AddAB counter
Nc1nc(=O)n(C2CCC(CO)O2)cc1F (centres undefined) | 11.3* | . | . | . | . | 9.9 | 4.9 | 31.0*
Oc1ccc(N=Cc2ccc(O)c(O)c2)cc1 | . | -0.2 | -5.6 | 1.2 | 0.675 | . | . | .
CCc1ccc(/C=C/C(=O)c2cc(Br)ccc(=O)c2O)cc1 | 13.8* | 2.9 | -4.9 | 3.0 | 0.692 | 9.8 | 11.9 | -0.5
CCC(=O)Nc1ccc2nc(C)n(CC(=O)Nc3ccccc3)c(=O)c2c1 | 3.7 | -4.0 | 0.3 | -1.3 | 0.688 | . | . | .
CCCCOC1NC(=O)NC(=O)C1(F)C(=O)OCC (centres undefined) | 6.1 | . | . | . | . | . | . | .
CCOCCCNc1ncnc2c1[nH]c1ccccc12 | 2.5 | 1.7 | -1.1 | 3.4 | 0.692 | . | . | .
COC(=O)C1(F)C(=O)NC(=O)NC1OC (centres undefined) | 22.9* | . | . | . | . | 27.0* | 16.4 | 46.7*
COc1cc(Cl)c(C)cc1NC(=O)COC(=O)C=Cc1c(C)nn(C2CCS(=O)(=O)C2)c1Cl (centres undefined) | . | . | . | . | 0.711 | . | . | .
FC(F)Sc1ccc(NC(=S)NCc2ccccc2)cc1 | 12.7* | 6.2 | -2.2 | 8.6 | 0.57 | 6.9 | 9.0 | 7.0
CCCCNC(=O)OC1CC2CCCC(=O)N3CCC(C1)C23 (centres undefined) | . | . | . | . | 0.67 | . | . | .
c1cc(-c2ccsc2)n2ccnc2c1 | 10.9* | . | . | . | . | 0.7 | -0.2 | 12.3
CC(C)OC(=O)c1ccc(NC(=O)CSc2nc3ncccc3[nH]2)cc1 | 11.0* | 6.5 | -30.2 | 11.3 | 0.59 | 4.7 | 7.2 | 3.8
CCCCn1c(CNC(=O)CC)nc2ccccc21 | 1.9 | -2.3 | -9.0 | 0.7 | 0.724 | . | . | .
Cn1c(N)c(C(=O)COC(=O)C2CCCN2S(=O)(=O)c2ccc(Cl)cc2)c(=O)n(C)c1=O (centres undefined) | . | . | . | . | 0.708 | . | . | .
Cc1cc(N/N=C/c2ccc(N(C)C)cc2)c2ccccc2n1 | 12.5* | -1.9 | -6.4 | 5.3 | . | -3.4 | -3.8 | 4.1
Cn1cc(CC(=O)N2CCN(c3ccccc3F)CC2)c2ccccc21 | 84.4* | -0.9 | -9.3 | 1.6 | 0.688 | -2.3 | -2.1 | -7.4
O=C(CSc1ccc(-c2ccccn2)nn1)Nc1cccc(F)c1 | 12.2* | 10.9* | 11.5 | 10.4 | 0.622 | 3.6 | 2.9 | 6.1
C/C(=N\Nc1ccc([N+](=O)[O-])cc1)c1ccc(C#N)cc1 | 1.9 | 2.0 | -1.1 | 2.9 | . | . | . | .
FC(F)(F)c1ccc(CN2CC3C(c4ccc(Cl)nc4)C4(c5cccnc5)CC3(C4)C2c2ccccc2)cc1 (centres undefined) | . | . | . | . | 0.718 | . | . | .
COc1cc(C=NO)nc(-c2ccccn2)c1 | 38.6* | . | -21.9 | . | . | 31.8* | 41.1* | 33.3*
O=[N+]([O-])c1ccc(N2CCN(Cc3ccccc3)CC2)c2c1no[n+]2[O-] | 11.6* | . | . | . | . | 8.4 | 9.9 | 42.3*

Source: PubChem BioAssay
